The full list was thinned out, with hits kept by preference.
RmlC RmlD mix: RmlC and RmlD coupled enzyme inhibitors, primary screen, biochemical, 384-well, compound mixtures, retest | RmlC/RmlD coupled enzyme inhibition, 384-well mixture HTS | inhibition, % at 5.5 µM | 110,000 compounds, 0.39% hits | AID 1532, 2009; in the data active = inhibition above about 30%, passing the limit was not always enough
HIV RNase H inh-1: HIV-1 RT RNase H inhibitors, primary screen, biochemical, fluorescence | Gag-Pol polyprotein (Human immunodeficiency virus type 1 group M subtype B (isolate … | RT-RNase H RNA/DNA duplex cleavage | inhibition, % at 10 µM | 65,000 compounds, 1.9% hits | AID 565, 2006; in the data active = inhibition above about 50%
HIV RNase H inh-2: HIV-1 RT RNase H inhibitors, retest, confirmation, biochemical; inhibition, % at 10 µM; Recombinant RT RNase H, fluorescent RNA/DNA duplex cleavage; AID 651, 2007; shares compounds with HIV RNase H inh-1; 1,000 compounds, 39% hits; in the data active = inhibition above about 48%
RmlCD fluor art: counter-screen for RmlC/RmlD inhibitors: fluorescence artifact, dose response, artefact control, biochemical | calls only | shares compounds with RmlC RmlD mix | 360 compounds, 96% hits | RmlC/RmlD assay fluorescence artifact counter-screen; call rule not given here;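 also: compound alone with no enzyme and no substrates present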
Numbers without * were called inactive; nt = no result shown; + = active, no number.

SMILES	RmlC RmlD mix	HIV RNase H inh-1	others
O=C(CN1C(=O)CSc2ccccc21)N1CCc2ccccc21	nt	-10
CCNS(=O)(=O)c1ccc(NC(=O)Cn2nc(C(F)(F)F)cc2C)cc1	nt	-15
CCN(CC)c1ccc(C=N/C(C#N)=C(\N)C#N)cc1	14	80*	HIV RNase H inh-2=45
Cc1cc(NC(=O)CSc2nc(C(C)C)nc3sc4c(c23)CCCC4)no1	40	70*	HIV RNase H inh-2=29
CCOC(=O)CSc1nnc(-c2ccccc2OC)o1	9	-8
CCN(CC)S(=O)(=O)c1ccc(NC(=O)CSc2nnc(-c3ccc(F)cc3)o2)cc1	-3	10
c1coc(CNCCCN2CCOCC2)c1	4	nt
Cc1ccc(S(=O)(=O)N[C@H](C(=O)Oc2ccc3c(C(F)(F)F)cc(=O)oc3c2)c2ccccc2)cc1	101*	nt	RmlCD fluor art=+
Cc1cc(NCCN2CCCCC2)n2c(nc3ccccc32)c1C#N	nt	-1
COc1ccc(OCc2nn3c(-c4ccco4)nnc3s2)cc1	-10	-15
COc1ccc(NS(=O)(=O)c2ccc(OC)c(N(C)S(=O)(=O)c3ccc(Cl)cc3)c2)cc1	-13	nt
CCOC(=O)c1ccc(NC(=O)c2nc[nH]c2C(=O)NC2CCN(C(=O)OC(C)(C)C)CC2)cc1	-2	nt
COc1ccccc1-n1c(CNC(=O)c2ccco2)nnc1SCC(=O)Nc1cc(C)ccc1C	nt	-4
COc1cc(-c2nc3cnccn3c2Nc2ccccc2)ccc1O	40*	0
Cc1cccc(-c2cc(C(=O)NCCCn3ccnc3)c3ccccc3n2)c1	15	nt
Cc1ccc(CN2CC(C(=O)O)CC2=O)cc1 (stereo not drawn)	8	nt
COC(=O)Cc1c(C)c2ccc(OCC(=O)N(C)C)cc2oc1=O	31*	nt	RmlCD fluor art=+
COc1cc(NC(=O)c2cccs2)c(C(=O)OCC(=O)NC(C)c2ccccc2)cc1OC (stereo not drawn)	-6	nt
O=C(NCc1ccncc1)c1cccc(Cn2cc(Br)cn2)c1	8	-10
O=C(CSc1nc(N2CCCCC2)nc(N2CCCCC2)n1)Nc1nccs1	9	1
CCOC(=O)C1C(=O)NC(N2CCCCC2)=NC1C(C)C (stereo not drawn)	60	-10
COc1ccc2cc3cc(C(=O)NCC4CCCO4)oc3nc2c1 (stereo not drawn)	105*	-19	RmlCD fluor art=+
N#Cc1nc(-c2ccccc2Cl)oc1N1CCOCC1	-7	-86
O=c1cc(-c2ccccc2)c2ccc(O)c(CN3CCCCC3)c2o1	4	-1
O=C1CC(c2nc3ccccc3[nH]2)CN1c1ccccc1F (stereo not drawn)	13	63*	HIV RNase H inh-2=21
SMILES	RmlC RmlD mix	HIV RNase H inh-1	others
CCOC(=O)CC(=O)CSc1nc(C)cc(C)c1C#N	110*	nt	RmlCD fluor art=+
CC(C)c1nc2sc3c(SCC(=O)NCc4ccco4)ncnc3c2c2c1CCC2	10	71*	HIV RNase H inh-2=35*
COc1ccc(OC)c(/C=N/NC(=O)CC2C(=O)NN=C2C)c1 (stereo not drawn)	54*	nt	RmlCD fluor art=+
CCN(CC)c1ccc(CC2C(=O)N(C)C(=O)N(C)C2=O)cc1	nt	8
CCOc1ccccc1N(CC(=O)Nc1ccc(S(=O)(=O)N2CCOCC2)cc1)S(=O)(=O)c1ccccc1	9	nt
O=C(O)C=C1C2CC3CC(C2)CC1C3	-19	-4
COc1ccc2[nH]cc(CCN=C3SCC(=O)N3C)c2c1	-9	79*	HIV RNase H inh-2=24
Cc1cc(NC(=O)C2CC2)ncc1NC(=O)C12CC3CC(CC(C3)C1)C2	-21	-7
N#Cc1c(N)n(CCNC(=O)c2cccs2)c2nc3ccccc3nc12	37*	-11	RmlCD fluor art=+
O=C(c1cc(-c2ccco2)on1)N1CCN(c2ccccc2)CC1	-13	-6
CCCCn1c(=O)[nH]c(=O)c2c1nc(-c1ccc(-c3ccccc3Br)o1)n2CCOC	-82	nt
CC(NC(=O)c1cnc2n(c1=O)CCS2)c1ccccc1 (stereo not drawn)	10	-12
CCOc1cc2[nH]c(=O)n(CC3CCC(C(=O)NCCCOC)CC3)c(=O)c2cc1OCC (stereo not drawn)	-6	0
O=C(CCN1C(=O)COc2ccccc21)N1CCN(c2ccccn2)CC1	5	-3
O=C(Cn1cnc2c(oc3ccccc32)c1=O)c1ccccc1	-14	-10
COC(=O)/C(C#N)=C1/SC=C(C)N1c1ccccc1	1	-8
CC(C)n1c(SCC(N)=O)nc2c1c(=O)[nH]c(=O)n2C	11	61*	HIV RNase H inh-2=4
Cc1cccn2c(=O)c3cc(C(=O)NCCc4ccccc4)c(=N)n(CCCn4ccnc4)c3nc12	38*	nt	RmlCD fluor art=+

Screens deposited in PubChem BioAssay by several laboratories.
